The values that follow come from PubChem BioAssay (Tox21).

Each structure is given as a SMILES string. “And” between values parts separate entries of the source, which are not always exact repeats. Identical values can stand only once. Records with an inconclusive call do not appear. Where a structure was tested more than once in an assay, its records may differ in their call. The source made the active and inactive calls. Unless noted, calls come from the whole dose curve; as a rule, active = well fitted curve in the direction sought with a large enough effect in the repeat runs; inconclusive = weak or mixed curves; inactive = no such curve, though single readings can be large; an effect the other way counts as inactive or inconclusive.

Experiment [1] in a line: qHTS assay to identify small molecule agonists of the sonic hedgehog signaling (Shh) pathway (AID 1259368; calls by dose curve;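 note: NIH/3T3-derived 3T3Gli1-Luc cells carrying a stable Gli1-driven firefly luciferase reporter; series mostly up to about 92 µM; nearly all actives have a fitted effect of over 15% in size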). A digest of the protocol: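 Cells of a mouse NIH/3T3 clone stably expressing luciferase under the Gli1 transcriptional response element are exposed to test chemicals for 24 hr at 37 C. Pathway activation is detected as a rise in luminescence.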
A short description of experiment [2]: qHTS assay to identify small molecule antagonists of the sonic hedgehog signaling (Shh) pathway (AID 1259369; calls by dose curve; note: nearly all actives have a fitted effect of over 45% in size; note: potency is the fitted concentration of half-maximal effect). Put shortly: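 Cells are plated and held 4hr at 37 C, compounds (DMSO) are pinned in, conditioned medium is added to stimulate the pathway, and after 24hr luciferase reagent is added for 30min before luminescence is read.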
In general terms: In qHTS, concentration-response curves come from the screen itself.

Experiment [3] concerns the target Estrogen receptor beta (Homo sapiens) (UniProt Q92731). As to the kind of experiment: qHTS assay to identify small molecule agonists of the estrogen receptor beta (ER-beta) signaling pathway (AID 1259377; active = well fitted activation curve with a large enough effect in the signal ratio in the repeat runs, not every such curve was filed as active; the % refers to the signal ratio). Put shortly:
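Reporter cells (HEK293T, ER-beta-UAS-bla) receive compounds or DMSO after a 6 hr pre-incubation. They then incubate 16 hr at 37C/5% CO2, and fluorescence from LiveBLAzer B/G substrate is measured after 2 hours at room temperature.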

The target is the same in experiment [4]. The experiment can be described thus: qHTS assay to identify small molecule antagonists of the estrogen receptor beta (ER-beta) signaling pathway (AID 1259378; active = well fitted inhibition curve with a large enough effect in the signal ratio in the repeat runs, not every such curve was filed as active; the % refers to the signal ratio). Put shortly:
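ER-beta-UAS-bla HEK293T (GripTite) cells in 2% charcoal-stripped FBS medium were preincubated 6 hr at 37C, dosed with compound, then stimulated with 1 nM E2 (final) for 16 hr; beta-lactamase reporter read by B/G FRET fluorescence after 2 hr substrate loading.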

Experiment [5] in a line: qHTS assay to identify small molecule agonists of the androgen receptor (AR) signaling pathway in the presence of an antagonist - cell viability counter screen (AID 1259379). Note: series mostly up to about 92 µM; nearly all actives have a fitted effect of over 25% in size. A digest of the protocol:
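Cytotoxicity is assessed by CellTiter-Fluor in MDA-kb2 cells carrying an MMTV-driven luciferase reporter. Cells receive 3.0uM nilutamide plus compounds at 15 concentrations and incubate 16 hr at 37C without CO2 before fluorescence reading.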

Experiment [6] is described as follows: qHTS assay to identify small molecule agonists of the estrogen receptor beta (ER-beta) signaling pathway - cell viability counter screen (AID 1259380). Note: nearly all actives have a fitted effect of over 30% in size. Put shortly: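 Cytotoxicity is measured in parallel with the reporter screen: after 16 hr compound exposure at 37C and a 2 hr LiveBLAzer step, CellTiter-Glo is added to the same ER-beta-UAS-bla HEK293T wells and luminescence read after 30 min.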

The target of experiment [7] is Androgen receptor (Homo sapiens) (UniProt P10275). The experiment can be described thus: qHTS assay to identify small molecule agonists of the androgen receptor (AR) signaling pathway in the presence of an antagonist (AID 1259381; calls by dose curve; note: nearly all actives have a fitted effect of over 15% in size). The text has this: National Center for Advancing Translational Sciences [NCATS] NIH Chemical Genomics Center [NCGC] U.S. Environmental Protection Agency [EPA] National Institutes of Environmental Health Sciences [NIEHS] National Toxicology Program [NTP] Assay overview: Androgen receptor (AR) is an important member of nuclear receptor family. Its signaling plays a critical role in AR-dependent prostate cancer and other androgen related diseases. Considerable attention has been given in the past decades to develop methods to study and screen for the environmental chemicals that have the potential to interfere with metabolic homeostasis, reproduction, developmental and behavioral functions. Therefore AR binding assay for screening against androgen agonists and antagonists can be used to identify potential endocrine disruptors. MDA-kb2 cells (from ATCC, deposited by Wilson et al.) are human breast carcinoma cells that were stably transfected with a luciferase reporter gene under control of the MMTV promoter that contains response elements for both androgen receptor (AR) and glucocorticoid receptor (GR). This particular screening for measuring luciferase reporter gene activity using MDA-kb2 cells against Tox21 10K library compounds is a confirmation study on agonist mode screening in the presence of AR-antagonist compound (Nilutamide) at 3.0uM final concentration.
Sequence of Androgen receptor (Homo sapiens) (P10275 whole entry, looked up): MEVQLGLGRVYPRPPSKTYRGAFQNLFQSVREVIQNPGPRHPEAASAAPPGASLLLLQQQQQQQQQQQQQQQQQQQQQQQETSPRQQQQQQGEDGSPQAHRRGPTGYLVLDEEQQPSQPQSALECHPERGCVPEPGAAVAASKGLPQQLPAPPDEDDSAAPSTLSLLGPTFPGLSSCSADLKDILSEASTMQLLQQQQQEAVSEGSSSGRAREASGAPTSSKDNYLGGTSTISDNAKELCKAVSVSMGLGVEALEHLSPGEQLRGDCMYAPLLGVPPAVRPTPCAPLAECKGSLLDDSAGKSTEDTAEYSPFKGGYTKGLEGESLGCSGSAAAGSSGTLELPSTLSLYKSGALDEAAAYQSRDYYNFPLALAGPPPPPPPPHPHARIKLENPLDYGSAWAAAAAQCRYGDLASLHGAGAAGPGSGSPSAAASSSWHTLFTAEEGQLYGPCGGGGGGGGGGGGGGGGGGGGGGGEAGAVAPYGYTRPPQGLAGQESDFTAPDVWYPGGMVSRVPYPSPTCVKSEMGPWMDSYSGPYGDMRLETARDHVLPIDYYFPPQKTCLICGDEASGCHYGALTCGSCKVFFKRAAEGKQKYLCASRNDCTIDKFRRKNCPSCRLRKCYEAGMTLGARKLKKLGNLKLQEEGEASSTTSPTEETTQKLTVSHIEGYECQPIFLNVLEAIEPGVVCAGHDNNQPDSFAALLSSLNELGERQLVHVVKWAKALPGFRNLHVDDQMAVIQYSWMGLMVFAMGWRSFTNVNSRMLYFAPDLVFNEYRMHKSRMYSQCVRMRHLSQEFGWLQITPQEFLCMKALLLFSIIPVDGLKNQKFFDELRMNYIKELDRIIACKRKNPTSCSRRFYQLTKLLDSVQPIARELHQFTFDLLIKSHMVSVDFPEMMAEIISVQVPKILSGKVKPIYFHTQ
Assay Protocol Summary: MDA-kb2 cells (cells cultured without CO2) were dispensed at 3,000 cells/well in 4uL of culture medium into white wall/solid-bottom 1536-well plates (Corning Life Sciences, Corning, NY) using a Multidrop Combi (Thermo Fisher Scientific Inc., Waltham, MA) dispenser. The assay plates were incubated at 37C and 0% CO2 for 5hr. One uL of 3.0uM (final concentration) Nilutamide or assay buffer was added using two separate tips of Flying Reagent Dispenser (FRD, Aurora Discovery, San Diego, CA). Then 23nL of compounds dissolved in DMSO at 15 concentrations and positive controls were transferred to the assay plates using a Pintool station (Wako, San Diego, CA). The assay plates were incubated at 37C and 0% CO2 for 16hr. For luciferase read, 4uL/well ONE-Glo reagent (Promega Corporation, Madison, WI) was added to each well of the assay plates using FRD. After 30min incubation at room temperature, the luminescence signal was measured using a ViewLux plate reader (PerkinElmer, Shelton, CT).

Experiment [8] in a line: qHTS assay to identify small molecule antagonists of the estrogen receptor beta (ER-beta) signaling pathway - cell viability counter screen (AID 1259382). Note: series mostly up to about 92 µM; nearly all actives have a fitted effect of over 55% in size. A digest of the protocol: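 Cytotoxicity counter screen multiplexed with the beta-lactamase antagonist assay: GripTite HEK293T ER-beta-bla cells were treated 16 hr with test chemicals in the presence of 1nM 17-beta-estradiol, and viability was measured by CellTiter-Glo.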

Experiment [9] addresses Estrogen receptor (Homo sapiens) (UniProt P03372). The experiment can be described thus: qHTS assay to identify small molecule agonists of the estrogen receptor alpha (ER-alpha) signaling pathway in the presence of an antagonist (AID 1259383; calls by dose curve; note: top concentration of the series differs between compounds; nearly all actives have a fitted effect of over 15% in size). Put shortly:
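Agonist-mode confirmation in the presence of the ER antagonist ICI-182,780 at 10.0nM final. Breast-derived VM7Luc4E2 reporter cells were exposed to compounds for 22hr, and ERE-driven luciferase was quantified by luminescence.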

Experiment [10] can be described thus: qHTS assay to identify small molecule agonists or antagonists of the thyroid stimulating hormone receptor (TSHR) signaling pathway - wild type cell line counter screen (AID 1259384; calls by dose curve). A digest of the protocol:
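Wild-type HEK293 cells were plated 18 h at 37 C/5% CO2, pin-dosed with compound plus Ro20-1724 medium, held 30 min at room temperature, then given cAMP-d2 and anti-cAMP-cryptate; fluorescence was read after 1 h. Fifteen concentrations, triplicate.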

Sequence of Estrogen receptor (Homo sapiens) (P03372 whole entry, looked up): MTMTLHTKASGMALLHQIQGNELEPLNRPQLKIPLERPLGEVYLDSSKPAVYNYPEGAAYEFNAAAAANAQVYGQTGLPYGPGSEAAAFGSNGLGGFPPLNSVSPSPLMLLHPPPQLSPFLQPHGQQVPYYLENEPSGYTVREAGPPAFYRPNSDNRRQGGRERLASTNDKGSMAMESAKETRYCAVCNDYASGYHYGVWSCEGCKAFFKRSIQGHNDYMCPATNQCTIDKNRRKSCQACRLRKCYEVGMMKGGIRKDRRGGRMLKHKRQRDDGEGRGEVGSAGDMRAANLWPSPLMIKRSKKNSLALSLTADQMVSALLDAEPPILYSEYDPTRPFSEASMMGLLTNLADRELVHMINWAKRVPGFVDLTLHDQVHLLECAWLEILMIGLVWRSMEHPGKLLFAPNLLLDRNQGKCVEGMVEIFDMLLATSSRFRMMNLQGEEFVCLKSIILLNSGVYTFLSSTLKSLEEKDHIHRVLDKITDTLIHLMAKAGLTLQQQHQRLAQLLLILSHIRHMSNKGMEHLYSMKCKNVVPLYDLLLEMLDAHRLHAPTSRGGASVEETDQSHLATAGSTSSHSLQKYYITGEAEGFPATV
Sequence of Estrogen receptor beta (Homo sapiens) (Q92731 whole entry, looked up): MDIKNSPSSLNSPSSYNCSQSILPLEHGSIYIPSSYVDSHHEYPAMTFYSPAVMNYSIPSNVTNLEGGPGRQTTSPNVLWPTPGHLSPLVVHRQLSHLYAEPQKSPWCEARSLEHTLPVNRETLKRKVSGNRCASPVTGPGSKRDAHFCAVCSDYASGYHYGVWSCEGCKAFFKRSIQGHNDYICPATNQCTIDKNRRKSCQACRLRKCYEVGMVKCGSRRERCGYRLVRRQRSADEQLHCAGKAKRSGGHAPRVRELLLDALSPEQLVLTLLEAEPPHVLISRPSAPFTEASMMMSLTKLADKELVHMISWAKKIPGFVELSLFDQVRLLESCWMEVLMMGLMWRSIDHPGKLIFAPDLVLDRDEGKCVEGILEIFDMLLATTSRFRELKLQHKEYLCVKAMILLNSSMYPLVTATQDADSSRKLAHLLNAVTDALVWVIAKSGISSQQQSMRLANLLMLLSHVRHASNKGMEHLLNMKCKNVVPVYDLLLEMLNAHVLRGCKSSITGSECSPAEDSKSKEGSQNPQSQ

With `C=CC(=O)OCCCCCC(C)C`, the compound was classed as inactive in [1], in experiment [4], in [7] and in experiment [8]. The Potency result in experiment [2], in [3], in experiment [5] and in [6] was “inactive” in each case.
Consider `OC[C@@H](O)[C@H]1O[C@@H]2O[C@H](C(Cl)(Cl)Cl)O[C@@H]2[C@H]1O`, for which the compound was called inactive in experiment [1], in experiment [4] and in [8]. In addition, the Potency entry in experiment [2], in experiment [3], in experiment [5] and in [6] was “inactive” throughout.
In the case of `Cc1cccc(N)c1C`, the compound was classed as inactive in experiment [1], in experiment [4] and in experiment [8]. The Potency entry in experiment [2], in experiment [3], in [5] and in experiment [6] was “inactive” in each case.
As for `Nc1ccc(N)cc1`, the compound was classed as inactive in experiment [1], in experiment [4] and in [8]. Besides, the Potency in experiment [2] is 54.7 µM (active) and 48.6 µM (active) and inactive. Moreover, the Potency entry in experiment [3], in experiment [5] and in experiment [6] was “inactive” in each case.
`c1ccc2c(c1)CCCC2`: the outcome in [1], in experiment [4], in experiment [7], in [8] and in [9] was inactive. For the same compound, the Potency result in experiment [2], in experiment [3], in experiment [5] and in experiment [6] was “inactive” in each case.
Turning to `O=[N+]([O-])c1cc([As](=O)(O)O)ccc1O`, the call in experiment [1], in experiment [4], in [8] and in experiment [10] was inactive. Further, the Potency result in experiment [2], in [3], in experiment [5] and in experiment [6] was “inactive” throughout.
As to `C=CC#N`, the outcome in experiment [1], in [4] and in [8] was inactive. In addition, the Potency result in experiment [2], in experiment [3], in [5] and in experiment [6] was “inactive” each time.
As for `CC(=O)C1CCOC1=O` (stereo not given), the outcome in experiment [1], in experiment [4], in [8] and in experiment [10] was inactive. The Potency result in experiment [2], in experiment [3], in [5] and in [6] was “inactive” throughout.
As for `O=C(O)C1C(C(=O)O)C2(Cl)C(Cl)=C(Cl)C1(Cl)C2(Cl)Cl` (stereo not given), the result in experiment [1], in experiment [4] and in experiment [8] was inactive. In addition, the Potency result in experiment [2], in [3], in experiment [5] and in experiment [6] was “inactive” each time.
`CSc1nnc(C(C)(C)C)c(=O)n1N`: the compound was called inactive in experiment [1], in experiment [4] and in experiment [8]. In addition, the Potency entry in experiment [2], in experiment [3], in [5] and in [6] was “inactive” in each case.
`O=S(=O)(O)OOS(=O)(=O)O`: the compound was classed as inactive in experiment [1], in [4] and in experiment [8]. Further, the Potency entry in experiment [2], in [3], in experiment [5] and in experiment [6] was “inactive” in each case.
For `COC(C)(C)CCCC(C)C/C=C/C(C)=C/C(=O)OC(C)C` (stereo not given), the call in [1], in [4], in experiment [7] and in experiment [8] was inactive. The Potency entry in experiment [2], in [3], in experiment [5] and in [6] was “inactive” each time.
`CNc1cnn(-c2cccc(C(F)(F)F)c2)c(=O)c1Cl`: the call in experiment [1], in experiment [4] and in [8] was inactive. Also, the Potency result in [2], in [3], in experiment [5] and in experiment [6] was “inactive” throughout.
In the case of `Clc1cnc(Oc2ccc(Oc3ncc(Cl)cc3Cl)cc2)c(Cl)c1`, the outcome in experiment [1], in experiment [4], in experiment [8] and in [10] was inactive. Moreover, the Potency result in experiment [2], in experiment [3], in experiment [5] and in [6] was “inactive” each time.
Take `COP(=S)(OC)Oc1ccc(SC)c(C)c1`: the call in [1], in [4] and in [8] was inactive. The Potency result in [2], in experiment [3], in experiment [5] and in [6] was “inactive” throughout.
Take `Nc1ncc([N+](=O)[O-])s1`: the result in experiment [1], in [4], in [8], in [9] and in experiment [10] was inactive. In addition, the Potency result in experiment [2], in experiment [3], in experiment [5] and in [6] was “inactive” each time.
Consider `CN1C(=O)CCS(=O)(=O)C1c1ccc(Cl)cc1` (stereo not given), for which the outcome in [1], in experiment [4], in experiment [8] and in [10] was inactive. Besides, the Potency entry in experiment [2], in experiment [3], in experiment [5] and in [6] was “inactive” throughout.
Consider `COC(=O)Nc1cccc(OC(=O)Nc2cccc(C)c2)c1`, for which the compound was classed as inactive in experiment [1], in experiment [4] and in experiment [8]. In addition, the Potency entry in experiment [2], in experiment [3], in [5] and in experiment [6] was “inactive” in each case.
With `Cc1cccc(C)c1N`, the call in [1], in experiment [4], in [8], in [9] and in experiment [10] was inactive. Besides, the Potency result in experiment [2], in experiment [3], in experiment [5] and in experiment [6] was “inactive” throughout.
